Shown are actives, neighbours in structure and some others; about 3.3% of the full set was active somewhere.
Bead autofluor – flagged as autofluorescent in microsphere protease counterscreen; compound autofluorescence counterscreen, microsphere flow cytometry; active compounds read high; fluorescence intensity (test concentration not listed); 360,000 compounds, 3.1% hits; AID 624483; in the data active = fluorescence intensity above about 16000; inconclusive = no clear call, values can overlap the other calls
BoNT A protease – blocks Botulinum neurotoxin A light chain protease; AID 588499; multiplex microsphere protease substrate cleavage, flow cytometry; inhibition, % at 10 µM; 360,000 compounds, 0.17% hits; note: plate controls were buffer without enzyme for full effect and enzyme alone for no effect
BoNT-F LC inh – blocks Botulinum neurotoxin F light chain protease; Multiplex microsphere protease cleavage assay, flow cytometry; inhibition, % at 10 µM; 360,000 compounds, 0.22% hits; in the data active = inhibition above about 35%, passing the limit was not always enough; inconclusive = no clear call, values can overlap the other calls; note: plate controls were buffer without enzyme for full effect and enzyme alone for no effect
PriA SSB inh – blocks PriA binding to SSB C-terminal tail. AlphaScreen SSBct-PriA binding, biotinylated peptide. inhibition, % at 33 µM. 430,000 compounds, 0.6% hits; in the data active = inhibition mostly above about 37%, no sharp cut-off; inactive = mostly below about 20%;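 note: plate controls were negative control peptide for no effect and reference peptide for full effect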
Anthrax LF prot – blocks Bacillus anthracis lethal factor protease. multiplex microsphere protease cleavage assay, LF. inhibition, % at 10 µM. 360,000 compounds, 0.12% hits; note: plate controls were buffer without enzyme for full effect and enzyme alone for no effect
MazF activator – activators of E. coli MazEF toxin-antitoxin RNase. FAM/BHQ RNA-DNA oligo cleavage fluorescence, 5 h. AID 504720. 350,000 compounds, 0.32% hits. activation, % at 20 µM; in the data active = activation above about 50%
Starred values were filed as active, the others as inactive; ? = inconclusive; nt = not tested or not shown. Cut-off read from the data, not from the text of the source, unless noted: active = inhibition above about 30%; inconclusive = no clear call, values can overlap the other calls; inactive = below that.

SMILES	Bead autofluor	BoNT A protease	BoNT-F LC inh	PriA SSB inh	Anthrax LF prot	MazF activator
Cc1ccccc1C(=O)Nc1nnc(-c2cc(C)n(C)n2)o1	nt	nt	nt	-8	nt	nt
COC(=O)c1c(N=CN(C)C)sc2c1CCN(c1ncc(C(F)(F)F)cc1Cl)C2	nt	nt	nt	-7	nt	nt
COC(=O)Cc1c(C)nc2nc(NCc3cccc([N+](=O)[O-])c3)[nH]n2c1=O	19811*	2	2	-7	-2	0
CC(C)Sc1ncnc2c1oc1ccccc12	23211*	0	0	-28	-1	4
CCn1c(SCc2nc(-c3ccccc3)no2)nnc1-c1ccco1	23800*	-3	-6	-17	-4	-4
c1ccc(-c2nn3c(-c4ccncc4)nnc3s2)nc1	nt	nt	nt	59*	nt	nt
N#C/C(=C\C=C\c1ccccc1)c1nc(-c2ccc3c(c2)OCO3)cs1	3363	52*	10	-22	21	-60
CCOc1ccc(OCC)c(-c2c(=O)n(OCc3ccccc3Br)c3ccccc3[n+]2[O-])c1	22784*	0	-3	-8	1	2
COc1cc2cc3c(N)c(C(=O)NCc4ccco4)sc3nc2cc1OC	3007	3	1	-5	2	3
Cc1nnc(NC(=O)CSc2ccc(-c3cccnc3)nn2)s1	4069	0	1	-18	-2	5
CC(C)CN(Cc1cc2ccccc2[nH]c1=O)C(=O)c1cccnc1	22057*	?	-9	-3	-2	5
Cc1occc1C(=O)Nc1nc(-c2ccccn2)cs1	nt	nt	nt	112*	nt	nt
C/[N+]([O-])=C\c1ccc2ccc3cccnc3c2n1	nt	nt	nt	154*	nt	nt
O=S(=O)(c1ccc(Br)s1)n1cccn1	20761*	?	1	-19	-1	4
Nc1nc(SCc2ccc(Cl)cc2Cl)ns1	6028	1	0	-29	7	4
Cc1cc(C)c(S(=O)(=O)c2c(C)cccc2C)c(OCC(C)C)n1	23555*	0	-2	-38	0	-5
O=C(NCCCN1CCOCC1)c1c(F)cccc1F	21499*	?	-4	-13	-1	-10
COc1cc(C2Nc3ccc4ncccc4c3C3=C2C(=O)CCC3)cc(OC)c1OC (configuration not stated)	3181	0	-1	-9	2	6
CCCCCCCCn1c(NS(=O)(=O)c2ccc(C)cc2)c(S(=O)(=O)c2ccccc2)c2nc3ccccc3nc21	nt	nt	nt	50	nt	nt
Cc1noc(Cc2ccccc2NC(=O)C2CCN(S(C)(=O)=O)CC2)n1	nt	nt	nt	-5	nt	nt
CCOc1ccc(NC(=O)NCC(C)(O)c2cccs2)cc1 (configuration not stated)	nt	nt	nt	3	nt	nt
CCOC(=O)c1[nH]c(C)c(C(=O)NCc2ccccn2)c1C	21338*	-3	-4	-26	-5	-2
O=S(=O)(c1ccccc1)c1nc(-c2ccccc2)oc1N1CCCC1	3792	0	1	-4	-6	-14
Cc1ccc(S(=O)(=O)N(Cc2cccnc2)Cc2cc3ccccc3[nH]c2=O)cc1	5593	1	0	0	0	-2
CCn1c(CCc2ccccc2)nnc1SCC(N)=O	3042	4	37*	4	28	13
SMILES	Bead autofluor	BoNT A protease	BoNT-F LC inh	PriA SSB inh	Anthrax LF prot	MazF activator
CCc1cccc(C)c1N(C(=O)Cn1c(COC)nc2ccccc21)C(C)COC (configuration not stated)	3201	0	5	46*	-4	3
O=C(CCCCCn1c(=S)[nH]c2ccccc2c1=O)N1CCC2(CC1)OCCO2	21724*	3	8	-11	1	8
CC(C)NS(=O)(=O)c1ccc(OCC(=O)N2CCN(Cc3ccc4c(c3)OCO4)CC2)c(Cl)c1	20603*	0	1	11	0	5
CC(C)CCC(C)N=Cc1c(O)n(Cc2ccccc2)c(=O)c2ccccc12 (configuration not stated)	2898	-1	-6	4	-6	1
Cc1ccc(N(CN2CCCC2=O)C(=O)c2ccc(OC(C)C)cc2)cc1	19242*	?	1	-19	-2	8
COc1ccc(-n2nc3c(N4CCC(C(=O)NCc5ccccc5C)CC4)nnc(C)c3c2C)cc1	8875	3	22	-3	7	-7
